Assay outcomes from PubChem.
Sa growth inh: blocks Staphylococcus aureus growth | S. aureus RN4220 growth, OD600, 20 h, 42 °C; hits give low values | relative growth, % (no concentration beside the values) | 170,000 compounds, 0.53% hits;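 active = relative growth at most 50% at the other temperature and 20+ points below 30 °C, or under 10% at both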
S aureus helic: S. aureus DNA helicase inhibition; inhibition, % (concentration not given with the values); 120,000 compounds, 0.05% hits; purified S. aureus helicase, fluorescence unwinding assay; in the data active = inhibition above about 25%, passing the limit was not always enough;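 also: 0% = mean of negative control wells and 100% = mean of positive control wells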
Active calls of the source: *; · = not tested or not shown; ! = not active in a repeat. A selection: hits, their analogues and other compounds. The true share with any hit is near 0.52%.

SMILES | Sa growth inh | S aureus helic
Cc1oc2c(c1C(=O)NCCC(C)C)C(=O)c1ccccc1C2=O | 17 | -6
N#C/C(=C\c1ccc(F)cc1)c1c[nH]c2ccccc12 | 42* | ·
COc1ccccc1NC(=O)C(C)SC1CCCC1 (centres undefined) | 79 | -12
CCC(C)S(=O)(=O)c1oc(-c2cccs2)nc1S(=O)(=O)c1ccccc1 (centres undefined) | 3.7* | ·
Cc1ccc(S(=O)(=O)C(=O)Nc2cccc3nsnc23)cc1 | 124 | -4
CC1=CC(C)=NC2Nc3c(C)cc(C)cc3C(=N)C12 (centres undefined) | 85 | 66*
c1ccc2c(OCCCCCn3ccnc3)cccc2c1 | -0.5* | 3
O=C(CNCc1ccccc1F)Nc1ccc(N2CCCC2)cc1 | 102 | 1
O=C(Oc1cccc2cccnc12)c1ccccc1 | 1.7*! | -6
Cc1nc(-c2ccc3[nH]c(=O)oc3c2)cs1 | -1.1* | 18
CN(C)c1ccc(/C=C2\SC(=O)NC2=O)cc1 | · | -22
CCn1cc(C(=O)NN)c(=O)c2cc(F)c(N3CCCC3)cc21 | 74 | -3
O=C(/C=C(\O)c1ccc(Cl)cc1)C(F)(F)F | -0.1* | -2
O=C(Nc1ccc(OC(F)(F)F)cc1)Oc1ccccc1N1CCOCC1 | 3.7* | ·
Cc1ccc2c(c1)c1c3n2CCN=C3CCC1 | 93 | 16
O=C1c2ccccc2-c2c(-c3ccccc3)sc(=O)n21 | 108 | 3
CNc1nc(-c2ccccn2)nc(C)c1Cl | 148 | ·
CC1=CC(C)(C)N(C(=O)CSc2nc(C)cc(C)n2)c2ccccc21 | 99 | 13
CCc1ccc(NC(=O)CC2C(=O)OCCN2CC)cc1 (centres undefined) | 47 | ·
O=C1c2ccccc2-c2nc3ccccc3nc21 | 5.6* | 42
OC(CN1CCN(c2ccc(C(F)(F)F)cn2)CC1)c1cc(-c2cc(Cl)cc(Cl)c2)no1 (centres undefined) | 104 | ·
CCc1c(C)sc2c1CCN(Cc1cccc(OC)c1)C2c1ccccc1 (centres undefined) | -1.1* | ·
O=C1c2ccccc2C(=O)c2c1oc1c3c(ccc21)OCN(C1CCS(=O)(=O)C1)C3 (centres undefined) | 7.6* | 27
COc1ccc2oc(=O)cc(CN3CCN(C(=O)c4ccccc4)CC3)c2c1 | 95 | ·
CCCCCN1C(C(=O)c2ccccc2)=C(NC(C)=O)c2ccccc2S1(=O)=O | 112 | ·
SMILES | Sa growth inh | S aureus helic
CC(=O)N1CCN(c2ccc(OCC3CO[C@](Cn4ccnc4)(c4ccc(Cl)cc4Cl)O3)cc2)CC1 (some centres undefined) | 2.6* | ·
CCc1nnc(NC(=O)c2nc(S(=O)(=O)Cc3ccc(C)cc3)ncc2Cl)s1 | 11 | ·
O=C(/C=C/C(=O)c1ccc2ccccc2c1)c1ccccc1 | -0.4* | 3
O=S(=O)(c1ccc2ccccc2c1)N1CCCc2ccccc21 | 98 | 10
C=C(C)CSc1n[nH]c2nc3c(c(=O)n12)C(C)(CC)Cc1ccccc1-3 (centres undefined) | 124 | 22
CC[C@H]1OC(=O)[C@H](C)C(=O)[C@H](C)[C@@H](O[C@@H]2O[C@H](C)C[C@H](N(C)C)[C@H]2O)[C@](C)(OC)C[C@@H](C)C(=O)[C@H](C)[C@@H]2N(CCCCn3cnc(-c4cccnc4)c3)C(=O)O[C@@]21C | 93 | ·
On1ccccc1=S | 0.4* | 11
CC[C@H]1OC(=O)[C@H](C)[C@@H](O[C@H]2C[C@@](C)(OC)[C@@H](O)[C@H](C)O2)[C@H](C)[C@@H](O[C@@H]2O[C@H](C)C[C@H](N(C)C)[C@H]2O)[C@](C)(O)C[C@@H](C)/C(=N\OCOCCOC)[C@H](C)[C@@H](O)[C@]1(C)O | 0.1* | ·
CC(C)C1O/C(=N\C(=O)Nc2ccc(Cl)c(Cl)c2)NC1=O (centres undefined) | 0.5* | -3
COc1ccc(N(CC(=O)NC(C)c2ccccc2)S(=O)(=O)c2c(C)nn(C)c2C)cc1 (centres undefined) | 104 | ·
Cc1nc(N)oc1C | 83 | -10
CC(=C1C(=O)c2ccccc2C1=O)N1CCN(c2cccc(Cl)c2)CC1 | 134 | 3
Cc1ccc(S(=O)(=O)NCCc2csc(-c3ccc(Cl)cc3)n2)cc1 | 93 | ·
O=C(O)/C=C/C(=O)c1ccccc1 | 124 | 5
O=C(c1ccccc1)c1cccnc1C(=O)O | 94 | ·
CCC[C@@H]1C[C@@H](C(=O)N[C@@H]([C@H]2O[C@H](SC)[C@H](O)[C@@H](O)[C@H]2O)[C@@H](C)O)N(C)C1 | 0.0* | ·
CCOC(=O)C1CCN(C(=O)CN(c2cc(Cl)ccc2OC)S(C)(=O)=O)CC1 | 96 | 7
Cc1c(-c2ccccc2)sc2ncnc(Sc3nnc(C4CC4)o3)c12 | 99 | 1
Cc1nn(-c2ccccc2)c(N2CCCC2)c1/C=N/N=c1\sc2ccccc2n1C | 80 | 17
Cc1cc2oc(=O)cc(Cn3ccsc3=N)c2cc1C(C)C | 50* | 6
Nn1c(SCc2cc(=O)oc3cc(O)c(O)cc23)nnc1-c1ccncc1 | 68 | 25
Cn1cc(S(=O)(=O)c2ccccc2)c(=O)c2cc(F)c(N3CCN(c4ccc(F)cc4)CC3)cc21 | 101 | ·
Cc1[nH]c2ccccc2c1C(c1ccncc1)N1CCN(C)CC1 (centres undefined) | · | -27
Cc1ccc(C2=C[N+](=O)C(C)(C)C(C)(C)N2[O-])cc1 | 105 | -18
Nc1ccc2c3c(cccc13)C(=O)N(c1ccccc1)C2=O | 95 | -127
SMILES | Sa growth inh | S aureus helic
CCOC(=O)c1c(-c2cccs2)csc1NC(=O)c1ccccc1 | 114 | 6
Cc1ccc(S(=O)(=O)N2c3cccc4cccc(c34)S2(=O)=O)cc1C | 97 | 10
COc1ccc(-c2nn(C)c3sc(C(=O)NCCCN4CCOCC4)cc23)cc1OC | 134 | 32
CCc1nn(CC(=O)N2CCN(c3cccc(C)c3C)CC2)c(=O)c2cc3sccc3n12 | 91 | ·
COC(=O)c1c(C)[nH]c(=O)[nH]c1=S | 76 | 4
O=C1C2SCCN2C(=S)N1c1cccc(C(F)(F)F)c1 (centres undefined) | 46* | ·
